Results reported in PubChem BioAssay AID2314 (National Center for Advancing Translational Sciences (NCATS), 2010).
The campaign covered roughly 300,000 compounds. About 37,000 (12%) were called active. Only a selection was taken, and actives are over-represented in it overall. A number with no mark means an inactive call. No stated cut-off is given here; in the data, active means max response mostly above about 13% (no sharp cut-off); inactive means mostly below about 14%.

test: Cycloheximide Counterscreen for Small Molecule Inhibitors of Shiga Toxin; settings: cell reporter, cycloheximide protein synthesis inhibition counterscreen; stronger effect = higher value; further: read at 38.3 µM for the half of the compounds with a filed dose; 0% is about no effect

Row | SMILES | max response
1 | O=C(Nc1cccc(-c2cscn2)c1)C1CCN(Cc2ccsc2)CC1 | -0.646%
2 | CC1CCC(NS(=O)(=O)c2ccc3c(c2)CC(=O)N3)CC1 (centres undefined) | 8.83%
3 | CN1C2CCC1CC(NC(=O)c1ccc([N+](=O)[O-])cc1)C2 (centres undefined) | -3.99%
4 | COc1ccc(OC)c(Nc2nc(-c3ccc(O)c(O)c3)cs2)c1 | 0.815%
5 | COc1ccc(NC(=O)NCc2ccc3c(c2)OCO3)c(OC)c1 | -2.52%
6 | COc1ccc(-c2cn(-c3ccc(C)cc3)c(=O)n2CC(=O)Nc2ccc(OC)c(OC)c2)cc1 | 12.3%
7 | COc1ccc(S(=O)(=O)N2CN(CCc3ccc(OC)c(OC)c3)c3nc4ccccc4nc32)cc1 | -0.593%
8 | CN1CCN(C(=O)c2ccccc2NC(=O)COc2ccccc2Cl)CC1 | 16.7%
9 | CC(=O)Nc1ccc(S(=O)(=O)Nc2nc(-c3ccc(C(C)(C)C)cc3)cs2)cc1 | -0.918%
10 | FC(F)(F)Oc1ccc(NC(=S)NCc2ccccc2)cc1 | 1.72%
11 | COc1ccc(C)cc1Nc1nc(-c2c(C)[nH]c3ccccc23)cs1 | 11.4%
12 | CCOc1ccccc1NC(=O)CCc1nnc2ccc(NCc3ccco3)nn12 | 2.03%
13 | CCCC(=O)n1nc(-c2ccccc2)nc1N | -1.34%
14 | COc1ccc(NC(=O)NNC(=O)COc2cc(C)c(Cl)c(C)c2)c(OC)c1 | 0.264%
15 | CCOC(=O)c1c(-c2ccccc2)oc2cc(Br)c(O)cc12 | -1.41%
16 | CCOC(=O)NNC(=O)c1ccc(Cl)cc1 | 6.53%
17 | Cc1cccc(CSc2nnc(NC(=O)CSc3nnc(C)s3)s2)c1 | 10.9%
18 | Cc1cc(C)c(S(=O)(=O)N(C)CC(=O)NCC2CCCO2)c(C)c1 (centres undefined) | -2.82%
19 | Cc1onc(-c2ccccc2Cl)c1C(=O)OCC(=O)c1ccccc1 | 38.6% (active)
20 | CCOc1ccc(/C=N\NC(=O)c2c(C)nc3cc(C)ccn23)cc1 | 0.972%

Row | SMILES | max response
21 | OCCNCCOc1ccc(Cl)c(Cl)c1 | -2.06%
22 | O=C(COC(=O)Cn1cnc2ccccc21)Nc1cccc2c1C(=O)c1ccccc1C2=O | -4.76%
23 | Cc1nc2nc[nH]n2c(=O)c1C/C=C/c1ccccc1 | 10.1%
24 | O=C(NCCCNC(=O)c1ccccc1Cl)c1cnccn1 | -1.06%
25 | O=C1CN(Cc2ccccc2)S(=O)(=O)c2ccccc21 | -0.808%
26 | Cc1nc(Cl)c(C#N)c2c1CCCC2 | 4.78%
27 | O=S(=O)(Nc1cccc(Oc2ccc(Cl)cc2)n1)c1ccc(F)cc1 | -1.16%
28 | C[C@@H](O)[C@@H]1NC(=O)[C@H](CCCCN)NC(=O)[C@H](Cc2c[nH]c3ccccc23)NC(=O)[C@H](Cc2ccccc2)NC(=O)[C@H](Cc2ccccc2)NC(=O)[C@H](CC(N)=O)NC(=O)[C@H](CCCCN)NC(=O)[C@@H](NC(=O)[C@@H]2CCCN2)CSSC[C@@H](C(=O)N[C@@H](CCCCN)C(=O)O)NC(=O)[C@H](CO)NC(=O)[C@H](CO)NC(=O)[C@H](Cc2ccccc2)NC1=O | -1.5%
29 | Cc1ccc(C)c(S(=O)(=O)N2CCN(C(=O)Nc3ccccc3)CC2)c1 | -1.4%
30 | Cc1ccc2nc3c(cc(C(=O)NCCc4ccccc4)c(=N)n3CC3CCCO3)c(=O)n2c1 (centres undefined) | -3.51%
31 | Cc1ccc(F)cc1NC(=O)c1ccc2c(c1)OCO2 | 25.6% (active)
32 | O=S1(=O)CCN(Cc2ccccc2Cl)CC1 | -2.05%
33 | O=C(CN1CCc2cc3c(cc2C1)OCCCO3)Nc1ccccc1 | 5.97%
34 | COC(=O)c1ccc(C(=O)OC)c(NC(=S)N2CCN(c3ccc(F)cc3)CC2)c1 | -7.21%
35 | Cn1c(=O)[nH]c(=O)c2c1nc(N1CCN(C(c3ccccc3)c3ccccc3)CC1)n2CCO | -4.67%
36 | O=C(c1cc(COc2ccc(F)c(F)c2)on1)N1CCOCC1 | 42.1% (active)
37 | CCCCc1ccc(NC(=S)N2CCCC(CO)C2)cc1 (centres undefined) | 39.3% (active)
38 | O=C(O)c1ccc(/C=C2/SC(=S)N(c3cccc(C(F)(F)F)c3)C2=O)cc1 | -7.16%
39 | CCn1c(=O)n(CC)c2cc(N3CCCC3)c(NC(=O)c3ccccc3Br)cc21 | -1.85%
40 | COc1ccccc1CC(=O)Nc1ccc(F)cc1F | -2.45%

Row | SMILES | max response
41 | Nc1ccc(N=Nc2ccccc2Cl)c(N)n1 | 25.9% (active)
42 | O=C(O)c1cc(S(=O)(=O)N(Cc2ccccc2)c2cccc(C(F)(F)F)c2)ccc1Cl | -2.82%
43 | Nc1ccc(-c2nnc(-c3ccc(-c4ccccc4)cc3)o2)cc1 | 58% (active)
44 | O=[N+]([O-])c1ccc(Oc2ccc(F)cc2Br)c2ccncc12 | -2.77%
45 | COc1ccc(-c2nc(CCNC(=O)c3ccc(Br)o3)cs2)cc1 | 13.1%
46 | O=C(CSc1nnnn1-c1ccc(O)cc1)c1ccc(F)cc1 | 23.5% (active)
47 | COc1ccc(Cc2nnc(NC(=O)c3ccc(OC)cc3OC)s2)cc1 | 31.5% (active)
48 | CCn1c(CC(=O)Nc2ccccc2C)nnc1SCC(=O)NC1=NCCS1 | 7.82%
49 | CC(C)C(=O)Nc1ccc2c(c1)oc1ccccc12 | 67% (active)
50 | COc1ccc(NS(=O)(=O)c2ccc(NC(=O)c3ccc(N(C)S(C)(=O)=O)cc3)cc2)cc1 | -6.86%
51 | COc1ccc(C(=O)/C=C/c2cccnc2)c(OC)c1 | 8.73%
52 | COc1ccc(COCCN2CCN(S(=O)(=O)c3ccccc3)CCC2=O)cc1 | -3.54%
53 | CC(=O)Nc1ccc(CN2CCC(Oc3ccc(C(=O)N4CCCC4)cc3)CC2)cc1 | -0.693%
54 | Cn1c(SCC(=O)N2CCCCC2)nc2c(c1=O)SCC2 | 9.54%
55 | COCC1CCCN(C(=O)c2ccc3oc(C(C)C)nc3c2)C1 (centres undefined) | 12.4%
56 | CC(=O)O[C@H]1c2ccccc2-c2ccccc2[C@@H]1OC(C)=O | 0.95%
57 | Cc1ccc(/C=N/NC(=O)CSc2nc3ccccc3o2)cc1 | 38.7% (active)
58 | CSc1ccccc1NC(=O)CN(C)CC(=O)Nc1cccc(Br)c1 | 1.62%
59 | COc1ccc(C(CNC(=O)COc2ccc([N+](=O)[O-])cc2)N2CCCCC2)cc1 (centres undefined) | -2.15%
